# How the values were obtained:
# Assay in all cases: yeast three-hybrid, YBZ-1, SC-Leu-His + 0.5 mM 3-AT, 4 days
# Settings in all cases: tags: N-Gal4 AD-HA kept; label: inside an RPR1-promoter hybrid RNA with tandem MS2 sites; ssRNA
# [1] = molecular target: PUM1 PUF domain R5-AKR (Homo sapiens, UniProt Q14671 828-1176, C1007A;R1008K;Q1011R)
# Outline: (§1)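 Pumilio-1 PUF domain libraries, randomized at the three base-contacting residues of each repeat, were co-expressed with matching RNA elements from a centromeric plasmid in strain YBZ-1, which carries a LexA–MS2 coat fusion and a HIS3 reporter. Transformants grew for four days on SC-Leu (input) or on SC-Leu-His + 0.5 mM 3-AT (selection), and the repeat regions were PCR-amplified and Illumina-sequenced. The interaction score is the log change in variant frequency from input to selection. That logarithm is base 2, with a pseudocount of 1 where a variant was absent.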
# [2] = molecular target: PUM1 PUF domain R4-HRG (Homo sapiens, UniProt Q14671 828-1176, N971H;H972R;Q975G)
# Outline: as §1
# [3] = molecular target: PUM1 PUF domain R4-NNW (Homo sapiens, UniProt Q14671 828-1176, H972N;Q975W)
# Outline: as §1
# [4] = molecular target: T1, PUM1 PUF domain R6-VFA (Homo sapiens, UniProt Q14671 828-1176, N1043V;Y1044F;Q1047A)
# T1 sequence: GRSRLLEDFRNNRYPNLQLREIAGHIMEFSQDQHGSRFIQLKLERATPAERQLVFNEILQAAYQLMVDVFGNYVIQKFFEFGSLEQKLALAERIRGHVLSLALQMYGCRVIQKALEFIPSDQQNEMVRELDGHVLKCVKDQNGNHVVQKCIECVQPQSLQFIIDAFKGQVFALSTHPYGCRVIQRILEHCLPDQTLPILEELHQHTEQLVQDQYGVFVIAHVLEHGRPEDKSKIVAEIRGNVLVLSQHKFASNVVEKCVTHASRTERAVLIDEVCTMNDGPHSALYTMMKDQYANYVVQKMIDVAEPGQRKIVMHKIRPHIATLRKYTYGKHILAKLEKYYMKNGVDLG
# Outline: as §1
# [5] = molecular target: PUM1 PUF domain R8-RNR (Homo sapiens, UniProt Q14671 828-1176, N1122R;Y1123N;Q1126R)
# Outline: as §1
# [6] = molecular target: PUM1 PUF domain R8-RFG (Homo sapiens, UniProt Q14671 828-1176, N1122R;Y1123F;Q1126G)
# Outline: as §1
# [7] = molecular target: PUM1 PUF domain R8-THR (Homo sapiens, UniProt Q14671 828-1176, N1122T;Y1123H;Q1126R)
# Outline: as §1
# [8] = molecular target: PUM1 PUF domain R5-DHA (Homo sapiens, UniProt Q14671 828-1176, C1007D;R1008H;Q1011A)
# Outline: as §1
# [9] = molecular target: PUM1 PUF domain R3-RIS (Homo sapiens, UniProt Q14671 828-1176, C935R;R936I;Q939S)
# Outline: as §1
# [10] = molecular target: PUM1 PUF domain R8-PFW (Homo sapiens, UniProt Q14671 828-1176, N1122P;Y1123F;Q1126W)
# Outline: as §1
sequence,measurement,setting,value
GGCUAGAACUAGUGGAUCCCCCGGCGCCCGGCGGCUCGAGCCCGGGUAAGUGUCAAUAGUCUGCAUGCCGCCGGGCGCCAUGCCUGCAGGUCGACUCUAGAAAACAUG,binding signal,[1],5.56 log2 enrichment (interaction score)
GGCUAGAACUAGUGGAUCCCCCGGCGCCCGGCGGCUCGAGCCCGGGUAAGUGUAUAUAGUCUGCAUGCCGCCGGGCGCCAUGCCUGCAGGUCGACUCUAGAAAACAUG,binding signal,[2],2.71 log2 enrichment (interaction score)
GGCUAGAACUAGUGGAUCCCCCGGCGCCCGGCGGCUCGAGCCCGGGUAAGUGUACAUAGUCUGCAUGCCGCCGGGCGCCAUGCCUGCAGGUCGACUCUAGAAAACAUG,binding signal,[2],2.09 log2 enrichment (interaction score)
same,binding signal,[3],4.15 log2 enrichment (interaction score)
GGCUAGAACUAGUGGAUCCCCCGGCGCCCGGCGGCUCGAGCCCGGGUAAGUGUAAAUAGUCUGCAUGCCGCCGGGCGCCAUGCCUGCAGGUCGACUCUAGAAAACAUG,binding signal,[4],2.89 log2 enrichment (interaction score)
same,binding signal,[2],3.06 log2 enrichment (interaction score)
same,binding signal,[5],0.57 log2 enrichment (interaction score)
same,binding signal,[6],4.85 log2 enrichment (interaction score)
same,binding signal,[7],2.7 log2 enrichment (interaction score)
GGCUAGAACUAGUGGAUCCCCCGGCGCCCGGCGGCUCGAGCCCGGGUAAGUGUUAAUAGUCUGCAUGCCGCCGGGCGCCAUGCCUGCAGGUCGACUCUAGAAAACAUG,binding signal,[8],4.01 log2 enrichment (interaction score)
GGCUAGAACUAGUGGAUCCCCCGGCGCCCGGCGGCUCGAGCCCGGGUAAGUGAAAAUAGUCUGCAUGCCGCCGGGCGCCAUGCCUGCAGGUCGACUCUAGAAAACAUG,binding signal,[4],6.94 log2 enrichment (interaction score)
GGCUAGAACUAGUGGAUCCCCCGGCGCCCGGCGGCUCGAGCCCGGGUAAGUGUAAUUAGUCUGCAUGCCGCCGGGCGCCAUGCCUGCAGGUCGACUCUAGAAAACAUG,binding signal,[9],3.36 log2 enrichment (interaction score)
GGCUAGAACUAGUGGAUCCCCCGGCGCCCGGCGGCUCGAGCCCGGGUAAGUGUAAGUAGUCUGCAUGCCGCCGGGCGCCAUGCCUGCAGGUCGACUCUAGAAAACAUG,binding signal,[9],3.17 log2 enrichment (interaction score)
GGCUAGAACUAGUGGAUCCCCCGGCGCCCGGCGGCUCGAGCCCGGGUAAGCGUAAAUAGUCUGCAUGCCGCCGGGCGCCAUGCCUGCAGGUCGACUCUAGAAAACAUG,binding signal,[5],2.37 log2 enrichment (interaction score)
same,binding signal,[6],6.69 log2 enrichment (interaction score)
same,binding signal,[10],3.6 log2 enrichment (interaction score)
same,binding signal,[7],3.22 log2 enrichment (interaction score)
GGCUAGAACUAGUGGAUCCCCCGGCGCCCGGCGGCUCGAGCCCGGGUAAGUGUGAAUAGUCUGCAUGCCGCCGGGCGCCAUGCCUGCAGGUCGACUCUAGAAAACAUG,binding signal,[8],2.38 log2 enrichment (interaction score)

# From publication PMC8384837, “Expanding the binding specificity for RNA recognition by a PUF domain”
